Screening data deposited in PubChem BioAssay by National Center for Advancing Translational Sciences (NCATS).
L3MBTL1 inh: qHTS Assay for the Inhibitors of L3MBTL1. AID 485360, 2010. Potency, µM (top dose mostly 57.1 µM), for the others: at the top dose activity, negative = inhibition, hits mostly inhibitors. actives 0.66% (n = 230,000). AlphaScreen L3MBTL1–H3K9me1 peptide binding; note: nearly all actives have a fitted effect of over 60% in size
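L3MBTL1 (50 nM) pre-complexed 30 min with biotinylated H3(1-15)K9me1 peptide (75 nM), then compounds added for 30 min at room temperature; AlphaScreen streptavidin donor/nickel chelate acceptor beads (10 ug/mL final) read after 30 min dark incubation.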
GCN5L2 inh: qHTS Assay for Inhibitors of GCN5L2. Histone acetyltransferase KAT2A (Homo sapiens), Q92830. actives 0.21% (n = 390,000). GCN5L2 HAT assay, ThioGlo1 CoA-SH fluorescence. Potency, µM (titrated, usually from 58.9 µM), without a hit: top-dose activity change, negative = inhibition, most hits filed as inhibitors
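Fluorescence readout, Ex340nm/Em540nm: ThioGlo1 (50uM final) reacts with free CoA thiol released as 20nM GCN5L2 acetylates H3(1-25) peptide (75uM) using acetyl-CoA (70uM). Compound and enzyme sat 15 min beforehand; 20 min room-temperature reaction.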
JMJD2E inh: qHTS Assay for Inhibitors of Human Jumonji Domain Containing 2E (JMJD2E) | actives 1.6% (n = 230,000) | AID 2147, 2009 | JMJD2E catalytic domain, FDH-coupled NADH fluorescence (FDH is formaldehyde dehydrogenase) | Potency, µM (doses to about 57.1 µM), for the others: top-dose activity change, negative = inhibition, actives largely listed as inhibitors | Lysine-specific demethylase 4E (Homo sapiens), B2RXH2; active = well fitted inhibition curve with a large enough effect, not every such curve was filed as active; inconclusive = small, poorly fitted or top-dose-only effect, or another doubt; inactive = no such curve, though single readings can be large or run the other way;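 note: 0% = wells with enzyme and -100% = buffer wells without enzyme; nearly all actives have a fitted effect of over 50% in size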
APE1 inh: qHTS Assay for Inhibitors of the Human Apurinic/apyrimidinic Endonuclease 1 (APE1) | AID 2517, 2012 | recombinant APE1, TAMRA/BHQ-2 abasic DNA cleavage fluorescence | Potency, µM (doses to about 65.8 µM), inactives show at the highest dose activity change, negative = inhibition, hits mostly inhibitors | actives 0.35% (n = 350,000) | DNA repair nuclease/redox regulator APEX1 (Homo sapiens), P27695;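 note: plate controls were vehicle for no effect and reference inhibitor for full effect; nearly all actives have a fitted effect of over 55% in size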
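0.75 nM APE1 + cpd, 15 min RT; start w/ 50 nM TAMRA/BHQ-2 THF-abasic dsDNA; kinetic fluor 525/598 nm ×3 reads @60 s; Δ(read3−read1); normalized to DMSO and NSC13755 control wells.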
RECQ1 inh: qHTS Assay for Inhibitors of RecQ-Like Dna Helicase 1 (RECQ1). ATP-dependent DNA helicase Q1 (Homo sapiens), P46063. RECQ1 DNA unwinding, red fluorescence kinetic read. Potency, µM (titrated, usually from 57.3 µM), without a hit: at the top dose activity, negative = inhibition, actives largely listed as inhibitors. actives 0.54% (n = 240,000). AID 2549, 2010;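 note: plate controls were vehicle for no effect and no enzyme for full effect; nearly all actives have a fitted effect of over 30% in size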
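50 nM RECQ1T1 preincubated 15 min with compound in Tris pH 8.0 buffer with MgCl2, DTT, Tween-20 and 2.5 ug/ml poly(dI-dC); started with 200 nM TAMRA/BHQ-2 forked duplex and 2 mM ATP. Unwinding read as fluorescence (525/598 nm), two reads 2 h apart.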
BLM helicase inh: qHTS Assay for Inhibitors of Bloom's syndrome helicase (BLM); recombinant BLM DNA unwinding, fluorescence dequenching; Potency, µM (series often up to 56.1 µM), inactives show top-dose activity change, negative = inhibition, hits mostly inhibitors; AID 2528, 2010; RecQ-like DNA helicase BLM (Homo sapiens), P54132; actives 0.2% (n = 350,000);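 note: plate controls were vehicle for no effect and no enzyme for full effect; nearly all actives have a fitted effect of over 35% in size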
Numbers without * were called inactive; i = inactive; ? = inconclusive; . = not tested or not shown; ! = a repeat was not active; [ ] = remark or other dose. The entries come from a sample that favours hits as a whole. Unless noted, calls come from the whole dose curve; as a rule, active = well fitted curve in the direction sought with a large enough effect; inconclusive = small, poorly fitted or top-dose-only effect, or another doubt; inactive = no such curve, though single readings can be large; an effect the other way counts as inactive or inconclusive. Unless noted, % is set by controls: 0 for no effect and ±100 for the full control effect; potency is the fitted concentration of half-maximal effect.

SMILES	L3MBTL1 inh	GCN5L2 inh	JMJD2E inh	APE1 inh	RECQ1 inh	BLM helicase inh
COc1ccc(OC)c(-c2csc(NC(=O)COC(=O)c3ccc(NC(=O)CC#N)cc3)n2)c1	?	?	.	15µM*	.	.
O=C(NC(=S)Nc1ccccc1N1CCCC1)c1ccc([N+](=O)[O-])cc1	7.08µM*	-8.0%	-1.9%	3.5%	-2.0%	-13.8%
CCCn1c(NC(=S)Nc2ccccc2)nc2ccccc21	?	-4.0%	-14.2%	14.4%	-7.6%	5.1%
COc1cc2c(cc1O)CCN[C@@]21CS[C@H]2c3c(OC(C)=O)c(C)c4c(c3C(COC1=O)N1C2C2c3c(cc(C)c(OC)c3O)CC([C@@H]1O)N2C)OCO4 (some centres undefined)	.	-20.4%	.	.	.	10µM*
O=C(Nc1ccc(F)cc1F)NC1CC(=O)N(Cc2ccccc2)C1 (centres undefined)	8.9%	-2.6%	3.8%	-2.3%	-10.1%	0.1%
COc1ccc(S(=O)(=O)N(CC(C)C)C2CCS(=O)(=O)C2)cc1OC (centres undefined)	0.1%	-11.1%	.	4.5%	.	.
Cc1cc(Cl)ccc1Nc1ncnc2onc(C)c12	.	14.5%	.	.	.	1.4%
O=C(Cc1cccs1)OCC(=O)c1ccco1	?	-4.9%	-14.7%	28.2µM*	-21.4%	-0.1%
COc1cc(C)c2c(c1C=O)Oc1c(c(C)c(O)c3c1C(O)OC3=O)OC2=O (centres undefined)	?	-24.1%	?	12.6µM*	14.1µM*	-1.7%
COc1cc(/C=N/NC(=O)c2ccc(CN3C(=O)c4cccc5cccc3c45)cc2)cc(OC)c1O	.	11.1%	22.4µM*	-3.1%	i	-3.7%
CN1CCC(=O)N(C(CSc2ccc(Br)cc2)c2ccccc2)CC1 (centres undefined)	.	.	.	-3.7%	6.9%	5.1%
CCCCCCCCc1ccc(-c2ccc(C(=O)O)cc2)cc1	.	20µM*	.	-2.5%	1.8%	-3.6%
O=C(O)c1ccccc1C(=O)Nc1n[nH]c(=S)s1	?	17.8µM*	3.98µM*	-3.1%	-4.7%	-5.9%
C=CCn1c(=O)[nH]c2nc3cc(N=CN(C)C)c(C)cc3nc2c1=O	.	-2.0%	?	-0.5%	-2.5%	-7.4%
Cc1ccccc1OCC(=O)N/N=C/c1cccc2cccnc12	.	-8.8%	.	-19.2%	.	-3.6%
CC1(C)CC2CC(C)(CN2C(=O)COC(=O)c2cc(Cl)cc(Cl)c2N)C1 (centres undefined)	.	-0.8%	?	32.2%	-8.7%	-5.2%
COC(=O)C1=C(C)N(c2cc(C)cc(C)c2)/C(=C/c2ccco2)C1=O	12.6µM*	-11.0%	-26.5%	?	-14.9%	-11.3%
Cc1ccc(-n2nnnc2SCc2nc3sc(C)c(C)c3c(=O)[nH]2)cc1	2.5%	-3.1%	2.0%	-1.3%	-0.5%	-0.4%
O=C(COC(=O)c1ccc([N+](=O)[O-])s1)NCCc1ccccc1	?	-7.6%	.	?	.	.
CC(C)CSc1n[nH]c(=S)s1	1.5%	?	10µM*	-0.4%	-0.6%	0.4%
COc1ccc(NC(=O)C23CC4CC(C2)CC(c2ccc(C)cc2)(C4)C3)cc1	3.0%	2.9%	-7.3%	4.4%	-0.4%	-7.2%
O=C(O)c1ccccc1CSc1nc2ccccc2n1Cc1ccccc1C(=O)O	.	-6.0%	?	-6.6%	-0.5%	-9.0%
CCc1ccc(-n2nc(C)c3c(C(=O)Nc4cccc(C(F)(F)F)c4)cc(C)nc32)cc1	.	-29.9%	.	.	.	-11.1%
CC(C)C(C)(C#N)NC(=O)CSc1nc2scc(-c3ccco3)c2c(=O)n1-c1ccccc1 (centres undefined)	-1.2%	-4.3%	?	?	20µM*	?
Cc1cc(C)c2nc(C)cc(N/N=C/c3ccc(O)cc3)c2c1	-7.1%	-10.7%	.	?	.	31.6µM*
SMILES	L3MBTL1 inh	GCN5L2 inh	JMJD2E inh	APE1 inh	RECQ1 inh	BLM helicase inh
O=C1CNC(=O)/C(=C/c2ccco2)N1	35.5µM*	-5.7%	-20.8%	?	-3.5%	2.3%
O=C(/C=C/c1cccs1)Nc1scc(-c2ccccc2)c1C(=O)O	.	-20.5%	5.01µM*	?	-9.0%	?
Cc1cc(C)n(C(=O)CNC(=O)CCc2ccccc2)n1	-2.5%	0.0%	-2.4%	4.8%	-4.5%	2.8%
CC(C)(C)OC(=O)NCCCC1=CC2=CC(=O)C(C)(O)C(=O)C2=CO1 (centres undefined)	.	.	?	-2.6%	-2.2%	1.1%
S=c1[nH]nc(-c2cccnc2)n1/N=C/C=C/c1ccco1	22.4µM*	?	-19.3%	-13.9%	?	20µM*
O=C(Nc1ccccc1[N+](=O)[O-])c1cccc(N2C(=O)CCC2=O)c1	.	-6.5%	.	-0.4%	.	0.2%
CCOC(=O)c1cc[n+](CC(=O)c2ccc(F)cc2)cc1	22.1%	0.2%	31.6µM*	9.1%	-15.1%	-10.2%
NC(=O)C1CCN(c2nc(-c3ccc(Cl)cc3)cs2)CC1	.	.	.	4.6%	.	.
O=c1cc(-c2ccc(O)cc2)oc2cc(O)cc(O)c12	.	-20.6%	11.2µM*!	25.1µM*!	-10.6%	-9.7%
O=C1CCCC/C1=C\Nc1ccc(S(=O)(=O)Nc2cnc3ccccc3n2)cc1	3.8%	22.4µM*	-2.8%	-1.3%	i	1.2%
O=C(CSc1nc2ccccc2s1)N1c2ccccc2Sc2ccccc21	-1.9%	-12.3%	-8.0%	15.6%	5.2%	-7.7%
CC1CCc2nc3ncn(CC(=O)Nc4cccc(C#N)c4)c(=O)c3cc2C1 (centres undefined)	.	-7.3%	.	.	.	1.3%
Cc1cccc(NC(=O)CNC(=O)c2ccc(-n3cncn3)c([N+](=O)[O-])c2)c1C	4.6%	0.0%	.	-2.0%	.	.
O=C1NN(c2ccc(F)c(Cl)c2)C(=O)/C1=C\c1cccc(OC(=O)c2cccs2)c1	.	-22.9%	6.6%	-2.0%	i	-13.9%
C=CC[C@@H]1C=C[C@H](O/N=C(\C)CCN2CCCc3nc(C)c(C)cc32)[C@H](CO)O1	.	.	.	?	-2.8%[11.5 µM]	0.2%[12.4 µM]
Oc1cc2c(c(Cl)c1O)CCNC[C@H]2c1ccccc1	.	.	12.6µM*	9.8%	?	-6.7%
Cc1cc(N2CCN(c3ccccc3F)CC2)nc2cc(O)ccc12	2.0%	12.6µM*	?	-1.4%	-11.1%	-5.5%
COC(=O)C(N)Cc1ccc(O)cc1 (centres undefined)	.	-6.1%	1.4%	-1.1%	-10.5%	-4.5%
O=c1/c(=C\c2cc([N+](=O)[O-])cc([N+](=O)[O-])c2O)sc2nc3ccccc3n12	.	?	?	35.5µM*	14.1µM*	-5.6%
